# Data published in publication PMC7862700, “An all-to-all approach to the identification of sequence-specific readers for epigenetic DNA modifications on cytosine”.
# Assays:
# Assay in all cases: DAPPL (digital affinity profiling via proximity ligation, sequencing); 10 mM Tris-HCl pH 7.5, 50 mM NaCl, 1 mM DTT, 4% glycerol, room temperature, 30 min; GST-TFs on glutathione beads, 16-mer random dsDNA library, 0.1% formaldehyde crosslink after washing; high values mean tight binding
# FLI1 = target: T1, FLI1 (Homo sapiens, UniProt Q01543 1-452); conditions: protein: recombinant; tags: N-terminal GST; dsDNA, one strand shown
# T1 sequence: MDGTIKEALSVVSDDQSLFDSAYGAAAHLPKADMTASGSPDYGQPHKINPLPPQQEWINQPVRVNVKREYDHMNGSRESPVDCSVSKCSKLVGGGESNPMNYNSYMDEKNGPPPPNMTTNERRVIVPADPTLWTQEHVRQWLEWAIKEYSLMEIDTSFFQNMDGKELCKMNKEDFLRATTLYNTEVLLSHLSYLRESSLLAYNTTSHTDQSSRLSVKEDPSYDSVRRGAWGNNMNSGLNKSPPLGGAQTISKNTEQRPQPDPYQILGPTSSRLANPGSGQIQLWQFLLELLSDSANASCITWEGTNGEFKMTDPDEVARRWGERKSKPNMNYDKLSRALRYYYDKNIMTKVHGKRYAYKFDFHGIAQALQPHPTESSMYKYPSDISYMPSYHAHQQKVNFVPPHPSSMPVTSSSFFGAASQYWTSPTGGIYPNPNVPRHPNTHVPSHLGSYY
# Outline: (§1)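 GST fusions of human transcription factors were expressed in yeast and captured with glutathione beads. Once given DNA barcodes and pooled alongside a tag-only sample, they were incubated for 30 min at room temperature with 200 nmole of a random double-stranded 16-mer DNA library in Tris/NaCl/DTT/glycerol buffer, then washed, crosslinked (0.1% formaldehyde), proximity-ligated, PCR-amplified and sequenced on an Illumina NextSeq500. The binding signal of each hexamer is its read frequency for a factor divided by its frequency for the tag-only sample.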
# ELK1 = target: T2, ELK1 (Homo sapiens, UniProt P19419 1-428); conditions: protein: recombinant; tags: N-terminal GST; dsDNA, one strand shown
# T2 sequence: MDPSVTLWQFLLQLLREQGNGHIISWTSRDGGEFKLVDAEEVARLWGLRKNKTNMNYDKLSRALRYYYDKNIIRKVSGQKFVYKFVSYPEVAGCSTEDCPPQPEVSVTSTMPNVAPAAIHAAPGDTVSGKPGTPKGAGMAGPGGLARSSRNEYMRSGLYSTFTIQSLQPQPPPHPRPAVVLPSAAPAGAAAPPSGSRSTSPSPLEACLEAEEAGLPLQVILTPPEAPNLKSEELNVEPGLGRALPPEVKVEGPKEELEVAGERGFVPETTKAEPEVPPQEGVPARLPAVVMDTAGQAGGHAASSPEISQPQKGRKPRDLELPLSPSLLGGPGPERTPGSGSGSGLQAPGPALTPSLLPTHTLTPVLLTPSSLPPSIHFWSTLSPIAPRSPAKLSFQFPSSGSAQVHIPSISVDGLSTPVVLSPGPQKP
# Outline: as §1
# GABPA = target: T3, GABPA (Homo sapiens, UniProt Q06546 1-454); conditions: protein: recombinant; tags: N-terminal GST; dsDNA, one strand shown
# T3 sequence: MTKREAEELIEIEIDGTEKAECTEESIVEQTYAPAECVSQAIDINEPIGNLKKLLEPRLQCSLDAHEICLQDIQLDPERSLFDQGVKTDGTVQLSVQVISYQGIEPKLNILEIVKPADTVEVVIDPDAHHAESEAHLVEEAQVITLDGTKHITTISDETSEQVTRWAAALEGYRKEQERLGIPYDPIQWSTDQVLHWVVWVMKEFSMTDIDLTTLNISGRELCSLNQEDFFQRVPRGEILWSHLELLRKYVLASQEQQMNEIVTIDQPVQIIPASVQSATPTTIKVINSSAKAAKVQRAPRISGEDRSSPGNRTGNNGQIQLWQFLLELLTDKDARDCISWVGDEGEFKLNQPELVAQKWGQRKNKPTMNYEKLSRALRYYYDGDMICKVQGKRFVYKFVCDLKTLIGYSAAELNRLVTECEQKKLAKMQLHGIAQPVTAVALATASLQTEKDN
# Outline: as §1
# ERG = target: T4, ERG (Homo sapiens, UniProt P11308 1-479); conditions: protein: recombinant; tags: N-terminal GST; dsDNA, one strand shown
# T4 sequence: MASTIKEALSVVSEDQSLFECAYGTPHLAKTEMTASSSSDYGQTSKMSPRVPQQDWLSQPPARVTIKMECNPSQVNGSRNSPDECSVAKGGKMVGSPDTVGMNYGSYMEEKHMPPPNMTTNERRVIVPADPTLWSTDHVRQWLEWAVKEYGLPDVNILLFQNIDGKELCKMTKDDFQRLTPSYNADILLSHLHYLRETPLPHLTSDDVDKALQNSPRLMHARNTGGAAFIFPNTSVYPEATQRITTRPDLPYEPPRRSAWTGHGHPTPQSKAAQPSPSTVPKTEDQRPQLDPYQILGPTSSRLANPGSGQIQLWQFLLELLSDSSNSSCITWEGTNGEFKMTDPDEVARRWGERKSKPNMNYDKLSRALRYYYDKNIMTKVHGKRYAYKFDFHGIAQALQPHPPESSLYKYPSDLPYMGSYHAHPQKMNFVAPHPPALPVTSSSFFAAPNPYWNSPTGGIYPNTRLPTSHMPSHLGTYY
# Outline: as §1
# ELF1 = ELF1 (Homo sapiens, UniProt P32519 1-619); conditions: protein: recombinant; tags: N-terminal GST; dsDNA, one strand shown
# ELF1, sequence (P32519 whole entry): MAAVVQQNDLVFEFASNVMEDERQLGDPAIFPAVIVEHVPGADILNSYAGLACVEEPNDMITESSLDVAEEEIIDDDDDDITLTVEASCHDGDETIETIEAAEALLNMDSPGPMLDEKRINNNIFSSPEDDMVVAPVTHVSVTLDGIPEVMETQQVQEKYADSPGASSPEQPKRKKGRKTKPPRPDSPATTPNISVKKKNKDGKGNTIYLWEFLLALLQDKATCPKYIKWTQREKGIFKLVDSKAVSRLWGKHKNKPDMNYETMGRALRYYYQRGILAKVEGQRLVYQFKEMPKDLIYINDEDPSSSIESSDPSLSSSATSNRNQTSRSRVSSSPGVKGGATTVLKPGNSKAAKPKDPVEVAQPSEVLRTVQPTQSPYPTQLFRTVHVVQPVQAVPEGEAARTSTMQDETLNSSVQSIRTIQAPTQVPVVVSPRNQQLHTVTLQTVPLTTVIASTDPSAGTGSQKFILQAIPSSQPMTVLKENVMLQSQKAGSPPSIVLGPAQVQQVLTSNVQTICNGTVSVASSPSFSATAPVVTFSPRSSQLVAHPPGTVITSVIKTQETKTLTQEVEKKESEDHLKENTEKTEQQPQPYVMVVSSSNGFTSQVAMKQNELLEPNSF
# Outline: as §1
# EHF = target: T5, EHF (Homo sapiens, UniProt Q9NZC4 1-300); conditions: protein: recombinant; tags: N-terminal GST; dsDNA, one strand shown
# T5 sequence: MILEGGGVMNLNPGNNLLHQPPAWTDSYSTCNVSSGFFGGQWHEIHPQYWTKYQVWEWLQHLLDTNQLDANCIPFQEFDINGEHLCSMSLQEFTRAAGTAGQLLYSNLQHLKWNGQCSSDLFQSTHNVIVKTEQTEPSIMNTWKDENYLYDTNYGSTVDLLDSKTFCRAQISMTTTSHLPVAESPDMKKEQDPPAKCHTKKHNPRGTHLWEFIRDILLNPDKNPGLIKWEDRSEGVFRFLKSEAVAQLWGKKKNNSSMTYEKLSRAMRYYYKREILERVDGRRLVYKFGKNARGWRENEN
# Outline: as §1
# SPI1 = SPI1 (Homo sapiens, UniProt P17947 1-270); conditions: protein: recombinant; tags: N-terminal GST; dsDNA, one strand shown
# Outline: as §1
# SPIB = SPIB (Homo sapiens, UniProt Q01892 1-262); conditions: protein: recombinant; tags: N-terminal GST; dsDNA, one strand shown
# SPIB, sequence (Q01892 whole entry): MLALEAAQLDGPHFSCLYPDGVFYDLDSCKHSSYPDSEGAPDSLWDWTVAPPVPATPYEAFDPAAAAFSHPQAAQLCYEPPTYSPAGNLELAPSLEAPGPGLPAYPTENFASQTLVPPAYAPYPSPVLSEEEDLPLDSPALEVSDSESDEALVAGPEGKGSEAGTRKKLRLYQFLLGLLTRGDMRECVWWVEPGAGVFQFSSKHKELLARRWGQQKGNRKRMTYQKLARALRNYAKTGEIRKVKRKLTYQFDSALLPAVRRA
# Outline: as §1
# ELK3 = target: T6, ELK3 (Homo sapiens, UniProt P41970 1-407); conditions: protein: recombinant; tags: N-terminal GST; dsDNA, one strand shown
# T6 sequence: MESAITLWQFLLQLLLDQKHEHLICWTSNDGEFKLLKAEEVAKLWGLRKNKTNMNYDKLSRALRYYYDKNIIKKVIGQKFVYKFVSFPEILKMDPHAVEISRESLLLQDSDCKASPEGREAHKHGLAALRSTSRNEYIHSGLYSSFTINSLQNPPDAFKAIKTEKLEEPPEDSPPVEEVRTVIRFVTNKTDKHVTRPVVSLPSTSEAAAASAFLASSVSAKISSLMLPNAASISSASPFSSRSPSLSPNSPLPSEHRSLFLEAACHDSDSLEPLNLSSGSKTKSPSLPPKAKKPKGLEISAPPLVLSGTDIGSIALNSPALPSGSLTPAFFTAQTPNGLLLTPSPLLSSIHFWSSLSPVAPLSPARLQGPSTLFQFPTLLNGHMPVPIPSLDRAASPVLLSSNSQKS
# Outline: as §1
# FEV = target: T7, FEV (Homo sapiens, UniProt Q99581 1-238); conditions: protein: recombinant; tags: N-terminal GST; dsDNA, one strand shown
# T7 sequence: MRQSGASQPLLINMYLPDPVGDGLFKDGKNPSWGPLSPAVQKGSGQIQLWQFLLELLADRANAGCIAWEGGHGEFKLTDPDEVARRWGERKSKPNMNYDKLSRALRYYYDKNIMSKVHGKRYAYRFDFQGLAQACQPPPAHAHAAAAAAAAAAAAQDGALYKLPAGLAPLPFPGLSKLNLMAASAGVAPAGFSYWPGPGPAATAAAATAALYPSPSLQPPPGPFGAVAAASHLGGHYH
# Outline: as §1
# ETV5 = ETV5 (Homo sapiens, UniProt P41161 1-510); conditions: protein: recombinant; tags: N-terminal GST; dsDNA, one strand shown
# ETV5, sequence (P41161 whole entry): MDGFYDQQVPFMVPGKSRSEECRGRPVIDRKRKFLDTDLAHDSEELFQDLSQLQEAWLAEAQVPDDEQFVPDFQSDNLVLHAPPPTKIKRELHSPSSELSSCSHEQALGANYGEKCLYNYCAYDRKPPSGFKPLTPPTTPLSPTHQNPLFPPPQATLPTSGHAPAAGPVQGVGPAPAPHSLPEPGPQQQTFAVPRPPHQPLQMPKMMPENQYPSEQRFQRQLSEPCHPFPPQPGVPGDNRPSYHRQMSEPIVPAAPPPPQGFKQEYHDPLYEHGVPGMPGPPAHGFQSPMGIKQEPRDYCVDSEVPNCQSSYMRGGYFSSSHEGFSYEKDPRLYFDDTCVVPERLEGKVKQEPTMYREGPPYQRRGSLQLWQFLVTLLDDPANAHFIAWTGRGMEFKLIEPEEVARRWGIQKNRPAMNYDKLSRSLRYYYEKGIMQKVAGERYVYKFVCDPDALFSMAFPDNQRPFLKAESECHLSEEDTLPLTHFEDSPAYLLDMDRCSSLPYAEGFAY
# Outline: as §1
# HSF1 = HSF1 (Homo sapiens, UniProt Q00613 1-529); conditions: protein: recombinant; tags: N-terminal GST; chain copies: 3; dsDNA, one strand shown
# HSF1, sequence (Q00613 whole entry): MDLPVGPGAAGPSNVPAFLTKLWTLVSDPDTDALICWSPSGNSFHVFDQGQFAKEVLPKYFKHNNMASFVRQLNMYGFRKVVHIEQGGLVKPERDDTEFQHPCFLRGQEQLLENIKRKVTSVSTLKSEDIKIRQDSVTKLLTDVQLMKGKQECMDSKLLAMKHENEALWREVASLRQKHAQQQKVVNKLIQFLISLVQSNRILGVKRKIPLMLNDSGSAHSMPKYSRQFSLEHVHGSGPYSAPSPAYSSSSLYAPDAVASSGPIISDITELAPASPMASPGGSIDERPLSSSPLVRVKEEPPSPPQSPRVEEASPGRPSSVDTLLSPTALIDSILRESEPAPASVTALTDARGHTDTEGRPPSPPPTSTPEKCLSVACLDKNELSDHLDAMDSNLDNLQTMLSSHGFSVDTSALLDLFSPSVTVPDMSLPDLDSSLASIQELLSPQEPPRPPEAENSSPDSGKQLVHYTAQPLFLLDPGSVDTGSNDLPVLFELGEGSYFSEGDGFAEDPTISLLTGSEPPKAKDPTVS
# Outline: as §1
# SPIC = target: T8, SPIC (Homo sapiens, UniProt Q8N5J4 1-248); conditions: protein: recombinant; tags: N-terminal GST; dsDNA, one strand shown
# T8 sequence: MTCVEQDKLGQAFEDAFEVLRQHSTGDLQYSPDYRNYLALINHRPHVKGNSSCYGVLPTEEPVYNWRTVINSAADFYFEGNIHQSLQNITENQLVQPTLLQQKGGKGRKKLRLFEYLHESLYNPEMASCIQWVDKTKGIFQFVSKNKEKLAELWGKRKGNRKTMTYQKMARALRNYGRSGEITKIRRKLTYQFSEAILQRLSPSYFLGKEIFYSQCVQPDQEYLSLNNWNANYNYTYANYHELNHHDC
# Outline: as §1
# ELF4 = ELF4 (Homo sapiens, UniProt Q99607 1-663); conditions: protein: recombinant; tags: N-terminal GST; dsDNA, one strand shown
# ELF4, sequence (Q99607 whole entry): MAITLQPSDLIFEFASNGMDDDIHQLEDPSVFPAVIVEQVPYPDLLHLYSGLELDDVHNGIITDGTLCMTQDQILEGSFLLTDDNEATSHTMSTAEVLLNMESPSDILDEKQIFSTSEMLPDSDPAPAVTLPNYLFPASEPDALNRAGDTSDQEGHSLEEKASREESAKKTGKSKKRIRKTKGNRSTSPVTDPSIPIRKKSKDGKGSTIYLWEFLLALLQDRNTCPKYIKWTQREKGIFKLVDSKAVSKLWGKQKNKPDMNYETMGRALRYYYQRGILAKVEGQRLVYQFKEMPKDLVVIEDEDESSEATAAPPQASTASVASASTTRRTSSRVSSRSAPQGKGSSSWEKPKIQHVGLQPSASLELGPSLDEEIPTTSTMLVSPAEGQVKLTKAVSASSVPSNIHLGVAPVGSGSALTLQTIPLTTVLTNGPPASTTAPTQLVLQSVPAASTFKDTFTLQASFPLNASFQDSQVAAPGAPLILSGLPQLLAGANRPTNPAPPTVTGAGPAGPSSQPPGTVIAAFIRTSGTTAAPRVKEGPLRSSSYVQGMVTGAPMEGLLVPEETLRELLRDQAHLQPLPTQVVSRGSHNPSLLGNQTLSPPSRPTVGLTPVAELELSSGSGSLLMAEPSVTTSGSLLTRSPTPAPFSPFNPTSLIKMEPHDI
# Outline: as §1
# ELK4 = target: T9, ELK4 (Homo sapiens, UniProt P28324-2 1-405); conditions: protein: recombinant; tags: N-terminal GST; dsDNA, one strand shown
# T9 sequence: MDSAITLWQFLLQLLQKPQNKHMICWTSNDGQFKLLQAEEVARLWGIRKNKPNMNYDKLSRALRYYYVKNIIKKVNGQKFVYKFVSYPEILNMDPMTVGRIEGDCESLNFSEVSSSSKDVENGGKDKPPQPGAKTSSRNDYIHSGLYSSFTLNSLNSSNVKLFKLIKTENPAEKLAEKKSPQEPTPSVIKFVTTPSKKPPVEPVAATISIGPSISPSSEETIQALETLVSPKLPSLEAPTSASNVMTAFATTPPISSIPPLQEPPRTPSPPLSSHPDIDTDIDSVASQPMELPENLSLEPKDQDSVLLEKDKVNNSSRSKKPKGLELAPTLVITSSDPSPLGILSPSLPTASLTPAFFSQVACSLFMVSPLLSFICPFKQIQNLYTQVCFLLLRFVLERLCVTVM
# Outline: as §1
# ETV2 = target: T10, ETV2 (Homo sapiens, UniProt O00321 1-342); conditions: protein: recombinant; tags: N-terminal GST; dsDNA, one strand shown
# T10 sequence: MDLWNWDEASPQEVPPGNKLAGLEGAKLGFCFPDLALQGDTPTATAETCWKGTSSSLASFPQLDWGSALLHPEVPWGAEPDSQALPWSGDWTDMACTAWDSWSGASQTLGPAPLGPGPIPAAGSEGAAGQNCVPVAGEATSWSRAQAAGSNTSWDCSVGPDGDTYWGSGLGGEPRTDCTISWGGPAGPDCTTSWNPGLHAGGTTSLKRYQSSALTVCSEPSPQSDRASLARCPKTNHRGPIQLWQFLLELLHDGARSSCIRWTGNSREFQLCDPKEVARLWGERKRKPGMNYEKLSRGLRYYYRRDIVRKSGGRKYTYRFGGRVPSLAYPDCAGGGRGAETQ
# Outline: as §1
# ELF3 = target: T11, ELF3 (Homo sapiens, UniProt P78545 1-371); conditions: protein: recombinant; tags: N-terminal GST; dsDNA, one strand shown
# T11 sequence: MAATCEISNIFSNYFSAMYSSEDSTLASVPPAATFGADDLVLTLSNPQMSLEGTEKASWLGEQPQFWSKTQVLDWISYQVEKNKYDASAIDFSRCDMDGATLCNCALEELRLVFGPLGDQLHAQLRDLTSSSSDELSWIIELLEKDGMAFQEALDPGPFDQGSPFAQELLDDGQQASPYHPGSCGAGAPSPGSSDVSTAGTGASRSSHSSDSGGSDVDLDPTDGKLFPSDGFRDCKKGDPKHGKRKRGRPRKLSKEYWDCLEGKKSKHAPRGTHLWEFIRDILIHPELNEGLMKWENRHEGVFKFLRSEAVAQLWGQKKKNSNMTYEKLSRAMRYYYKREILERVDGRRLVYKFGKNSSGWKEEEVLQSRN
# Outline: as §1
# CRX = CRX (Homo sapiens, UniProt O43186 1-299); conditions: protein: recombinant; tags: N-terminal GST; dsDNA, one strand shown
# CRX, sequence (O43186 whole entry): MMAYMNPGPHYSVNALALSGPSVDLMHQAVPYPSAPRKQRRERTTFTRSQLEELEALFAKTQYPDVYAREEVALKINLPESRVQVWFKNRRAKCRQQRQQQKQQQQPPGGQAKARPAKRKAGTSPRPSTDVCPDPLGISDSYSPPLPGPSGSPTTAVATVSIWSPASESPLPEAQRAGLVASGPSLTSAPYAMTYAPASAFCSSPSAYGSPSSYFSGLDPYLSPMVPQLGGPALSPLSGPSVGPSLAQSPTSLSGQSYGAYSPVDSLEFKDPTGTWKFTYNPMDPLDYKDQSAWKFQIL
# Outline: as §1
# ETV1 = ETV1 (Homo sapiens, UniProt P50549 1-477); conditions: protein: recombinant; tags: N-terminal GST; dsDNA, one strand shown
# ETV1, sequence (P50549 whole entry): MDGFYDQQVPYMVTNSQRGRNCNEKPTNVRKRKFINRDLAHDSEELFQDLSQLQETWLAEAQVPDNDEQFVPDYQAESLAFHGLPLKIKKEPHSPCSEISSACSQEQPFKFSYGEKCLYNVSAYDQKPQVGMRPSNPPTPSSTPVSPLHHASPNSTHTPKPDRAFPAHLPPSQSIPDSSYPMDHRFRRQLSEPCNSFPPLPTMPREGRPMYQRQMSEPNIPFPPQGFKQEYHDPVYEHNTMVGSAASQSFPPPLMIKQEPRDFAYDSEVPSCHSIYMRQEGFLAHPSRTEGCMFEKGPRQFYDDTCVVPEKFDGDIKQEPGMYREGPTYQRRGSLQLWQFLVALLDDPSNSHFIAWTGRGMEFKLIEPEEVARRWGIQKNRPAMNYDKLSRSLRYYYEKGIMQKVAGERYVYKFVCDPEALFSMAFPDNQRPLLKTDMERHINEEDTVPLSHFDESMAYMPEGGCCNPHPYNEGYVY
# Outline: as §1
sequence,measurement,setting,value
ATACAA,binding signal,FLI1,"1.19 fold enrichment (6-mer frequency, TF over GST control)"
same,binding signal,ELK1,"1.15 fold enrichment (6-mer frequency, TF over GST control)"
same,binding signal,GABPA,"1.14 fold enrichment (6-mer frequency, TF over GST control)"
same,binding signal,ERG,"1.1 fold enrichment (6-mer frequency, TF over GST control)"
same,binding signal,ELF1,"1.21 fold enrichment (6-mer frequency, TF over GST control)"
same,binding signal,EHF,"1.15 fold enrichment (6-mer frequency, TF over GST control)"
same,binding signal,SPI1,"1.07 fold enrichment (6-mer frequency, TF over GST control)"
same,binding signal,SPIB,"1.09 fold enrichment (6-mer frequency, TF over GST control)"
same,binding signal,ELK3,"1.31 fold enrichment (6-mer frequency, TF over GST control)"
same,binding signal,FEV,"1.09 fold enrichment (6-mer frequency, TF over GST control)"
same,binding signal,ETV5,"1.15 fold enrichment (6-mer frequency, TF over GST control)"
same,binding signal,HSF1,"1.03 fold enrichment (6-mer frequency, TF over GST control)"
same,binding signal,SPIC,"1.06 fold enrichment (6-mer frequency, TF over GST control)"
same,binding signal,ELF4,"1.17 fold enrichment (6-mer frequency, TF over GST control)"
same,binding signal,ELK4,"1.08 fold enrichment (6-mer frequency, TF over GST control)"
same,binding signal,ETV2,"1.04 fold enrichment (6-mer frequency, TF over GST control)"
same,binding signal,ELF3,"1.16 fold enrichment (6-mer frequency, TF over GST control)"
same,binding signal,CRX,"1.07 fold enrichment (6-mer frequency, TF over GST control)"
same,binding signal,ETV1,"1.13 fold enrichment (6-mer frequency, TF over GST control)"
